The results in this text go back to PubChem BioAssay AID1347426 (Functional Genomics Laboratory (NCATS/FGL), 2020).

In all, about 31,000 sequences went through this assay and about 1,400 (4.5%) were called active.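 The calls were made as follows: active = median seed-adjusted z-score above 1 or below -1; inactive = the rest.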 Only a selection was taken, and actives are over-represented in it overall.

A short description of the assay: Novel Modifiers of Survival Motor Neuron (SMN) Protein: Gene Identification via Genome-wide siRNA Screen.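 Also: luminescence tracks full-length SMN protein made from the SMN2 reporter.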 The following applies: HEK293T SMN2-luciferase reporter, siRNA knockdown, 72 h; actives lie on both sides. In outline:
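HEK293T cells stably expressing an SMN2 splicing/cDNA-luciferase reporter were reverse-transfected with a druggable-genome siRNA library and read by luminescence at 72 hours; hits defined by MAD score above 1.0 or below -1.0.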
In general terms: A reporter such as luciferase makes a cellular process visible.
For GCCCAUAGAGGGUUCAGAATT against CCNT1, the median seed-adjusted z-score was -0.72 (inactive).

As for GAUACAGUCUACGCAGUUATT against ATPAF1, the median seed-adjusted z-score is 0.393 (inactive).

Regarding AGCUCUUUGCUACAGAUGATT against ACAD8, the median seed-adjusted z-score is 1.06 (active).

On to GCAUGAGGUUCACCACCAATT against FIBCD1, for which the median seed-adjusted z-score was -0.0249 (inactive).

In the case of GGAAGAACGUGUAACCGAATT against RDX, the median seed-adjusted z-score was 0.123 (inactive).

GAAGAGAUGUUCAACUGCATT against RAB35: the median seed-adjusted z-score is 0.317 (inactive).

For UCUUAGAUGUCAAGCUGAATT against RNF7, the median seed-adjusted z-score is -1.18 (active).

With CAGCAGAGCCGAUCCAAGATT against GPR37L1, the median seed-adjusted z-score is -0.0348 (inactive).

For GAGACUCUGUGGACGUAAATT against ZNF101, the median seed-adjusted z-score was 0.336 (inactive).

On to AUUUAUUUGUUGAGGUUAUTT against PIM3, for which the median seed-adjusted z-score is -1.01 (active).

On to GCAUUACCGCGAUGAAUUATT against DNAI1, for which the median seed-adjusted z-score is -0.783 (inactive).

AAUGCAUUGUGAACCCAUUTT against GNGT2: the median seed-adjusted z-score is -0.289 (inactive).

With GGAUCGCUGUCUCUAACUUTT against RRM1, the median seed-adjusted z-score is -5.51 (active).

For GGGAAAGCUGGACUACUAATT against PIK3CB, the median seed-adjusted z-score is 0.0911 (inactive).

Turning to GGGAUUCCAUUGACCAGAATT against PLCG2, the median seed-adjusted z-score is 0 (inactive).

UGCUGACCUCGUUACCUUUTT against UCP3: the median seed-adjusted z-score was 1.23 (active).

Take CCUACUUCGGAGUCUAUGATT against SLC25A4: the median seed-adjusted z-score was -0.379 (inactive).

For CGCUCACUGUUCUUCGGCUTT against RAD9A, the median seed-adjusted z-score was -0.0564 (inactive).

With GUGCUAAAUUUAGCUCAAATT against IL2, the median seed-adjusted z-score was 0.0694 (inactive).

Turning to GGACACGGGUGUCAUCCUATT against UBASH3A, the median seed-adjusted z-score was -1.1 (active).

For the sequence CCAUCUACCAGCUAAUCAATT against PIK3C2G, the median seed-adjusted z-score is 0.0251 (inactive).

With CCACAAGAGUUCGAACUCATT against ZFX, the median seed-adjusted z-score is -0.581 (inactive).

With GAAGUCACGUCACUACUUATT against ZNF644, the median seed-adjusted z-score was 0.389 (inactive).

With CCAAGUUAUUGCUAUCAGATT against PPCS, the median seed-adjusted z-score was 0 (inactive).

GGAAAUCUGUCACAUCGUATT against NR1I3: the median seed-adjusted z-score is 0.000933 (inactive).

With GCUAGUCAAGGUUCCUAAATT against GTF2F2, the median seed-adjusted z-score was -1.14 (active).

For GGCCUUACUUAUUUGUGGATT against MAP2K5, the median seed-adjusted z-score was 0.986 (inactive).

Turning to CAAUAUGCCUUUCUCUACATT against DNASE1L3, the median seed-adjusted z-score is 0.0678 (inactive).

Consider GCAGAAUACUUCUAUGAAUTT against WIF1, for which the median seed-adjusted z-score is -0.521 (inactive).

As for CCAUAACCGCCACACCCUUTT against GPR153, the median seed-adjusted z-score was -1.08 (active).

In the case of AUGUUUCAAUAGAUCCAGATT against LIMD2, the median seed-adjusted z-score was 0.418 (inactive).

Consider AGUGCGCCCAGAAUCUAAATT against ZNF689, for which the median seed-adjusted z-score was 0.448 (inactive).

With GAAACUUCCUAAGUCGAAATT against FAM57A, the median seed-adjusted z-score was 0.0434 (inactive).

Turning to CACGGUAUCUCAACCGGAATT against HGS, the median seed-adjusted z-score is 1.16 (active).

For the sequence GAAUGAGGCAUAUCAAGCATT against TUBD1, the median seed-adjusted z-score was -0.00491 (inactive).

As for GUGACUAUGAGCUCAAAUATT against RAVER1, the median seed-adjusted z-score is -0.0873 (inactive).

Consider GAGCUGACCUUGAACGAGATT against CHGB, for which the median seed-adjusted z-score is -1.29 (active).

CCCAGGAACUGCUAACGAATT against SETMAR: the median seed-adjusted z-score is 0.191 (inactive).

As to CAUAGUCACAUGAUUAAUATT against POSTN, the median seed-adjusted z-score is -0.45 (inactive).

Consider CAAACCGAAUAGAAACUUUTT against PSMC1, for which the median seed-adjusted z-score is -2.23 (active).

For CACUAGCAGUUGCAAGUAATT against RAB3GAP2, the median seed-adjusted z-score is 0.0583 (inactive).

In the case of GAUCUUGGAUGGAUUGCUATT against OCA2, the median seed-adjusted z-score is 0.457 (inactive).

Consider GGAUGCUUCUGAAUAGAAATT against BIRC7, for which the median seed-adjusted z-score is -1.44 (active).

With GCUUUUACAACAUUUCGAATT against SLC30A4, the median seed-adjusted z-score is 0.158 (inactive).

As for GGGUUUAACUGGGAACUCUTT against GALNT8, the median seed-adjusted z-score was -0.283 (inactive).

Regarding CGUCAAAAGAGCCCAUAAATT against ENPP5, the median seed-adjusted z-score is -0.0499 (inactive).

With CCAAAGCUCUCAUCGGAGATT against GNS, the median seed-adjusted z-score was 0 (inactive).

On to GGGUUACCCUGGUCAUUAATT against ZNHIT2, for which the median seed-adjusted z-score was -0.339 (inactive).

For the sequence UCCUUGUUGUGGACAGGGATT against SPINK4, the median seed-adjusted z-score is -0.0134 (inactive).

Take GCAUUUACUCGCUCUUCAATT against KCNK12: the median seed-adjusted z-score is 1.04 (active).

CGUGGACAGCUGCAGAAAATT against EDIL3: the median seed-adjusted z-score was 0 (inactive).

For CCACUGCAACUGUAAUUCUTT against PROCA1, the median seed-adjusted z-score is -0.502 (inactive).

Consider AUAAAUUCCUGAUUGCUAATT against CXCL6, for which the median seed-adjusted z-score is 0.802 (inactive).

For GGAUUGAGCGCAUCAAGGUTT against GNG7, the median seed-adjusted z-score was -0.205 (inactive).

As to CGAUCGACUCGGUGACUUUTT against COL7A1, the median seed-adjusted z-score was 1.08 (active).

Consider AAACUAACAUUCGAUUGAATT against TRIM48, for which the median seed-adjusted z-score is 0 (inactive).

For CCACGCACAUACUAUCAAATT against HIVEP1, the median seed-adjusted z-score is 0.532 (inactive).

In the case of ACAAGAACCCUGACAAUAATT against DNAJB8, the median seed-adjusted z-score was -1.09 (active).

As to CGACAUCAGCUGAUAAUCATT against NPY1R, the median seed-adjusted z-score was 0.76 (inactive).

GAAUAAAAACGACCUCUUUTT against LZTR1: the median seed-adjusted z-score is 0.293 (inactive).

Turning to GCAAGACCUAUGAAACGAUTT against CADPS, the median seed-adjusted z-score is 0.551 (inactive).

For GCAAGAGAGUCUCAAAUUUTT against EVX1, the median seed-adjusted z-score was 1 (active).

As to CUACUAUUCAGAGACAACATT against GPR3, the median seed-adjusted z-score was 0 (inactive).

As to CAGCUGUUGUUGAGCGAAUTT against CASP2, the median seed-adjusted z-score was 0.421 (inactive).

For the sequence GCCUUGCUGUUAAAGGGCATT against PARP2, the median seed-adjusted z-score was -0.366 (inactive).

Take GGCUUUUGCCCUAUCCAUUTT against WNK4: the median seed-adjusted z-score was 0.385 (inactive).

Regarding GCACCUUGCAGGAUUGGAATT against PEAR1, the median seed-adjusted z-score was 0.071 (inactive).

As to GGACUUCUUUUGUCAUGCATT against BCKDHB, the median seed-adjusted z-score is 0.366 (inactive).

Turning to GGAACACUCAUGACUGUAATT against ZNF426, the median seed-adjusted z-score was 0.2 (inactive).
